Our source for the growth inhibition values is PubChem BioAssay (NCI).

Structures are written as SMILES. About 79,000 compounds went through this panel and 15% of them were active in at least one assay; those are over-represented in the sample as a whole. Activity calls are given as the source filed them. Rule as the data show it: active = growth inhibition above about 70%; inactive = the rest.

This test can be described thus: NCI Yeast Anticancer Drug Screen. Data for the mlh1 strain (AID 171).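 Also: 0% = growth of vehicle-treated control cultures of the same strain.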 The conditions noted are these: S. cerevisiae mlh1 strain growth inhibition, stronger effect = higher value. Here is the method: Growth inhibition of yeast strains with defined genetic alterations is measured as a screen for potential anti-cancer activity. Selected strains with alterations in DNA damage repair or cell cycle control were exposed to compounds and growth inhibition was measured relative to vehicle treated controls. The strain used in this assay is mlh1

With `Oc1ccc(O)c(Cc2ccccc2)c1`, the growth inhibition runs as follows: (at 1.2 µM) 9% (inactive); (at 3.7 µM) 22% (inactive); (at 11.0 µM) 47% (inactive); (at 33.0 µM) 89% (active); (at 100.0 µM) 98% (active).

Take `OCC(CO)C(c1cccc2ccccc12)c1cccc2ccccc12`: the growth inhibition is 0% (inactive) (at 1.2 µM); 11% (inactive) (at 3.7 µM); 99% (active) (at 11.0 µM); 99% (active) (at 33.0 µM); 92% (active) (at 100.0 µM).

As to `Brc1ccccc1-c1ncc(-c2ccccc2)o1`, the growth inhibition (at 1.2 µM) was -4% (inactive); the growth inhibition (at 3.7 µM) was -13% (inactive); the growth inhibition (at 11.0 µM) is 15% (inactive); the growth inhibition (at 33.0 µM) was 47% (inactive); the growth inhibition (at 100.0 µM) is 60% (inactive).

As for `COC(=O)C1(C)CCc2c(ccc3ccccc23)C1=O` (stereo not given), the growth inhibition (at 1.2 µM) was -2% (inactive); the growth inhibition (at 3.7 µM) was 2% (inactive); the growth inhibition (at 11.0 µM) is 7% (inactive); the growth inhibition (at 33.0 µM) is 5% (inactive); the growth inhibition (at 100.0 µM) was 32% (inactive).

Regarding `CC[n+]1oc(C(=O)c2ccc(Cl)cc2)c(-c2ccccc2)c1-c1ccccc1.[Cl][Fe]([Cl])([Cl])[Cl]`, the growth inhibition by setting is: (at 1.2 µM) 4% (inactive); (at 3.7 µM) 1% (inactive); (at 11.0 µM) 9% (inactive); (at 33.0 µM) 31% (inactive); (at 100.0 µM) 74% (active).

Regarding `CC[N+](CC)(CC)c1ccccc1`, the growth inhibition was -26% (inactive) (at 1.2 µM); -46% (inactive) (at 3.7 µM); -43% (inactive) (at 11.0 µM); -43% (inactive) (at 33.0 µM); -42% (inactive) (at 100.0 µM).

`O=C(O)CCCC1CCCc2c1ccc1ccccc21` (stereo not given): the growth inhibition is, setting by setting: (at 1.2 µM) -3% (inactive); (at 3.7 µM) -1% (inactive); (at 11.0 µM) 4% (inactive); (at 33.0 µM) 60% (inactive); (at 100.0 µM) 99% (active).

Regarding `COC1=C(N)C(=O)c2nc(-c3nc(C(=O)O)c(C)c(-c4ccc(OC)c(OC)c4O)c3N)ccc2C1=O`, the growth inhibition runs as follows: (at 1.2 µM) 95% (active); (at 3.7 µM) 98% (active); (at 11.0 µM) 98% (active); (at 33.0 µM) 98% (active); (at 100.0 µM) 97% (active).
